# In PubChem BioAssay AID1159580 (chemical genetic matrix, 2015):
# Among all 5,500 compounds or so, about 2,000 (36%) were called active. Not shown: some 18% with an inconclusive outcome. The list shows a part of the results. Unmarked numbers belong to inactive results. Cut-off read from the data, not from the text of the source: active = normalized growth mostly below about 0.91 (no sharp cut-off); inconclusive = no clear call, values can overlap the other calls; inactive = mostly above about 0.92.
# Experiment: chemical genetic growth profiling, strain panel (AID 1159580);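 note: tested at 20 µM; growth read once vehicle control cultures reached saturation at 30 °C; 1 = growth at the plate median or of vehicle wells; lower values mean less growth of the strain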
# Details: growth OD
# [1] = S. cerevisiae deletion strains, locus YCL061C, strain MRC1, hits give low values
compound,measurement,setting,value
Cc1cccc(Nc2cc(Cl)nc(SCC(=O)O)n2)c1C,normalized growth,"S. cerevisiae deletion strains, locus YAL021C, strain ccr4, hits give low values",0.932
same,normalized growth,"S. cerevisiae deletion strains, locus YAL026C, strain drs2, hits give low values",1.01
same,normalized growth,"S. cerevisiae deletion strains, locus YAL030W, strain snc1, hits give low values",1
same,normalized growth,"S. cerevisiae deletion strains, locus YBL061C, strain skt5, hits give low values",0.999
same,normalized growth,"S. cerevisiae deletion strains, locus YBR009C, strain hhf1, hits give low values",1.06
same,normalized growth,"S. cerevisiae deletion strains, locus YBR023C, strain chs3, hits give low values",1
same,normalized growth,"S. cerevisiae deletion strains, locus YBR171W, strain sec66, hits give low values",0.988
same,normalized growth,"S. cerevisiae deletion strains, locus YBR231C, strain swc5, hits give low values",1.01
same,normalized growth,"S. cerevisiae deletion strains, locus YBR279W, strain paf1, hits give low values",1.01
same,normalized growth,"S. cerevisiae deletion strains, locus YCL011C, strain gbp2, hits give low values",0.987
same,normalized growth,"S. cerevisiae deletion strains, locus YCL016C, strain dcc1, hits give low values",1.01
same,normalized growth,[1],0.984
same,normalized growth,"S. cerevisiae deletion strains, locus YCL069W, strain vba3, hits give low values",0.99
same,normalized growth,"S. cerevisiae deletion strains, locus YCR088W, strain abp1, hits give low values",0.988
same,normalized growth,"S. cerevisiae deletion strains, locus YDL005C, strain med2, hits give low values",0.99
same,normalized growth,"S. cerevisiae deletion strains, locus YDL040C, strain nat1, hits give low values",0.996
same,normalized growth,"S. cerevisiae deletion strains, locus YDR001C, strain nth1, hits give low values",0.984
same,normalized growth,"S. cerevisiae deletion strains, locus YDR069C, strain doa4, hits give low values",0.998
same,normalized growth,"S. cerevisiae deletion strains, locus YDR137W, strain rgp1, hits give low values",0.934
same,normalized growth,"S. cerevisiae deletion strains, locus YDR159W, strain sac3, hits give low values",1.03
same,normalized growth,"S. cerevisiae deletion strains, locus YDR195W, strain ref2",0.987
same,normalized growth,"S. cerevisiae deletion strains, locus YDR297W, strain sur2, hits give low values",0.991
same,normalized growth,"S. cerevisiae deletion strains, locus YDR334W, strain swr1, hits give low values",0.969
same,normalized growth,"S. cerevisiae deletion strains, locus YDR335W, strain msn5, hits give low values",0.996
same,normalized growth,"S. cerevisiae deletion strains, locus YDR392W, strain spt3, hits give low values",0.965
same,normalized growth,"S. cerevisiae deletion strains, locus YEL003W, strain gim4, hits give low values",0.999
same,normalized growth,"S. cerevisiae deletion strains, locus YEL037C, strain rad23, hits give low values",0.999
same,normalized growth,"S. cerevisiae deletion strains, locus YEL061C, strain CIN8 (second series), hits give low values",0.991
same,normalized growth,"S. cerevisiae deletion strains, locus YER015W, strain faa2, hits give low values",1.02
same,normalized growth,"S. cerevisiae deletion strains, locus YER016W, strain bim1, hits give low values",1.01
same,normalized growth,"S. cerevisiae deletion strains, locus YER111C, strain swi4, hits give low values",1.01
same,normalized growth,"S. cerevisiae deletion strains, locus YER155C, strain BEM2 (second series), hits give low values",1.04
same,normalized growth,"S. cerevisiae deletion strains, locus YFR010W, strain ubp6, hits give low values",1
same,normalized growth,"S. cerevisiae deletion strains, locus YGL167C, strain pmr1, hits give low values",0.997
same,normalized growth,"S. cerevisiae deletion strains, locus YGL173C, strain kem1, hits give low values",1
same,normalized growth,"S. cerevisiae deletion strains, locus YGL227W, strain vid30, hits give low values",1
same,normalized growth,"S. cerevisiae deletion strains, locus YGL240W, strain doc1, hits give low values",1.03
same,normalized growth,"S. cerevisiae deletion strains, locus YGL253W, strain hxk2, hits give low values",1.01
same,normalized growth,"S. cerevisiae deletion strains, locus YHR013C, strain ard1, hits give low values",0.977
same,normalized growth,"S. cerevisiae deletion strains, locus YHR027C, strain rpn1, hits give low values",0.987
same,normalized growth,"S. cerevisiae deletion strains, locus YHR142W, strain chs7, hits give low values",0.936
same,normalized growth,"S. cerevisiae deletion strains, locus YJL092W, strain hpr5, hits give low values",0.983
same,normalized growth,"S. cerevisiae deletion strains, locus YJL095W, strain BCK1 (second series), hits give low values",0.987
same,normalized growth,"S. cerevisiae deletion strains, locus YJL115W, strain asf1, hits give low values",0.98
same,normalized growth,"S. cerevisiae deletion strains, locus YJL129C, strain trk1, hits give low values",0.986
same,normalized growth,"S. cerevisiae deletion strains, locus YJL154C, strain vps35, hits give low values",0.992
same,normalized growth,"S. cerevisiae deletion strains, locus YJL164C, strain tpk1, hits give low values",0.978
same,normalized growth,"S. cerevisiae deletion strains, locus YJL166W, strain qcr8, hits give low values",1.01
same,normalized growth,"S. cerevisiae deletion strains, locus YJL187C, strain SWE1, hits give low values",0.996
same,normalized growth,"S. cerevisiae deletion strains, locus YKL160W, strain elf1, hits give low values",0.955
same,normalized growth,"S. cerevisiae deletion strains, locus YKR026C, strain gcn3, hits give low values",0.988
same,normalized growth,"S. cerevisiae deletion strains, locus YKR091W, strain srl3, hits give low values",0.989
same,normalized growth,"S. cerevisiae deletion strains, locus YLL001W, strain dnm1, hits give low values",1
same,normalized growth,"S. cerevisiae deletion strains, locus YLL026W, hits give low values",0.992
same,normalized growth,"S. cerevisiae deletion strains, locus YLL041C, strain sdh2, hits give low values",0.99
same,normalized growth,"S. cerevisiae deletion strains, locus YLR027C, strain aat2, hits give low values",0.993
same,normalized growth,"S. cerevisiae deletion strains, locus YLR221C, strain rsa3, hits give low values",0.997
same,normalized growth,"S. cerevisiae deletion strains, locus YLR258W, strain gsy2, hits give low values",1.01
same,normalized growth,"S. cerevisiae deletion strains, locus YLR262C, strain YPT6 (second series), hits give low values",0.962
same,normalized growth,"S. cerevisiae deletion strains, locus YLR320W, strain mms22, hits give low values",0.989
same,normalized growth,"S. cerevisiae deletion strains, locus YLR342W, strain FKS1, hits give low values",1
same,normalized growth,"S. cerevisiae deletion strains, locus YLR357W, strain rsc2, hits give low values",1.02
same,normalized growth,"S. cerevisiae deletion strains, locus YLR370C, strain arc18, hits give low values",0.992
same,normalized growth,"S. cerevisiae deletion strains, locus YLR384C, strain iki3, hits give low values",0.998
same,normalized growth,"S. cerevisiae deletion strains, locus YML120C, strain ndi1, hits give low values",0.986
same,normalized growth,"S. cerevisiae deletion strains, locus YMR058W, strain fet3, hits give low values",0.983
same,normalized growth,"S. cerevisiae deletion strains, locus YMR125W, strain sto1, hits give low values",0.988
same,normalized growth,"S. cerevisiae deletion strains, locus YMR129W, hits give low values",0.973
same,normalized growth,"S. cerevisiae deletion strains, locus YMR205C, strain PFK2, hits give low values",1.05
same,normalized growth,"S. cerevisiae deletion strains, locus YMR231W, strain pep5, hits give low values",0.992
same,normalized growth,"S. cerevisiae deletion strains, locus YNL071W, strain lat1, hits give low values",0.985
same,normalized growth,"S. cerevisiae deletion strains, locus YNL209W, strain ssb2, hits give low values",0.993
same,normalized growth,"S. cerevisiae deletion strains, locus YNL248C, strain rpa49, hits give low values",0.933
same,normalized growth,"S. cerevisiae deletion strains, locus YNL322C, strain KRE1 (second series), hits give low values",0.996
same,normalized growth,"S. cerevisiae deletion strains, locus YNR049C, strain mso1, hits give low values",0.988
same,normalized growth,"S. cerevisiae deletion strains, locus YOR001W, strain rrp6, hits give low values",0.974
same,normalized growth,"S. cerevisiae deletion strains, locus YOR070C, strain gyp1, hits give low values",1
same,normalized growth,"S. cerevisiae deletion strains, locus YOR080W, strain dia2, hits give low values",1.02
same,normalized growth,"S. cerevisiae deletion strains, locus YOR083W, strain WHI5, hits give low values",0.942
same,normalized growth,"S. cerevisiae deletion strains, locus YOR106W, strain vam3, hits give low values",0.946
same,normalized growth,"S. cerevisiae deletion strains, locus YOR265W, strain rbl2, hits give low values",0.992
same,normalized growth,"S. cerevisiae deletion strains, locus YOR270C, strain vph1, hits give low values",0.972
same,normalized growth,"S. cerevisiae deletion strains, locus YOR290C, strain snf2, hits give low values",0.976
same,normalized growth,"S. cerevisiae deletion strains, locus YPL051W, strain arl3, hits give low values",0.974
same,normalized growth,"S. cerevisiae deletion strains, locus YPL078C, strain atp4, hits give low values",0.925
same,normalized growth,"S. cerevisiae deletion strains, locus YPL106C, strain sse1, hits give low values",1.01
same,normalized growth,"S. cerevisiae deletion strains, locus YPL240C, strain hsp82, hits give low values",0.978
Cc1c(Cl)cccc1SCC(=O)O,normalized growth,"S. cerevisiae deletion strains, locus YAL013W, strain DEP1, hits give low values",0.944
same,normalized growth,"S. cerevisiae deletion strains, locus YBR229C, strain ROT2, hits give low values",0.958
same,normalized growth,[1],0.989
same,normalized growth,"S. cerevisiae deletion strains, locus YDL101C, strain DUN1, hits give low values",0.973
same,normalized growth,"S. cerevisiae deletion strains, locus YDL134C, strain PPH21, hits give low values",1.01
same,normalized growth,"S. cerevisiae deletion strains, locus YDR150W, strain NUM1, hits give low values",0.926
same,normalized growth,"S. cerevisiae deletion strains, locus YEL061C, strain CIN8, hits give low values",0.977
same,normalized growth,"S. cerevisiae deletion strains, locus YGR078C, strain PAC10, hits give low values",0.964
same,normalized growth,"S. cerevisiae deletion strains, locus YHR030C, strain SLT2, hits give low values",1.06
same,normalized growth,"S. cerevisiae deletion strains, locus YHR087W, strain rtc3, hits give low values",0.984
same,normalized growth,"S. cerevisiae deletion strains, locus YJR043C, strain POL32, hits give low values",0.973
same,normalized growth,"S. cerevisiae deletion strains, locus YJR075W, strain HOC1, hits give low values",0.937
same,normalized growth,"S. cerevisiae deletion strains, locus YKL190W, strain CNB1, hits give low values",1.01
same,normalized growth,"S. cerevisiae deletion strains, locus YLR039C, strain RIC1, hits give low values",1
same,normalized growth,"S. cerevisiae deletion strains, locus YLR058C, strain SHM2 (second series), hits give low values",0.967
same,normalized growth,"S. cerevisiae deletion strains, locus YLR085C, strain ARP6, hits give low values",1.03
same,normalized growth,"S. cerevisiae deletion strains, locus YLR262C, strain YPT6, hits give low values",0.995
same,normalized growth,"S. cerevisiae deletion strains, locus YML094W, strain GIM5, hits give low values",0.997
same,normalized growth,"S. cerevisiae deletion strains, locus YMR219W, strain ESC1, hits give low values",0.945 (active)
same,normalized growth,"S. cerevisiae deletion strains, locus YMR263W, strain SAP30, hits give low values",0.941
same,normalized growth,"S. cerevisiae deletion strains, locus YNL153C, strain GIM3, hits give low values",0.942
same,normalized growth,"S. cerevisiae deletion strains, locus YNL298W, strain CLA4 (second series), hits give low values",1.02
same,normalized growth,"S. cerevisiae deletion strains, locus YNL322C, strain KRE1, hits give low values",0.944
same,normalized growth,"S. cerevisiae deletion strains, locus YNR030W, strain Alg12, hits give low values",1
same,normalized growth,"S. cerevisiae deletion strains, locus YPL055C, strain LGE1, hits give low values",0.837
same,normalized growth,"S. cerevisiae deletion strains, locus YPL241C, strain CIN2, hits give low values",1
same,normalized growth,"S. cerevisiae deletion strains, locus YPR135W, strain CTF4, hits give low values",1.06
same,normalized growth,"S. cerevisiae strains, strain wild type, hits give low values",1.01
